This note sets out measurements from PMC7862700, “An all-to-all approach to the identification of sequence-specific readers for epigenetic DNA modifications on cytosine”.

Experiment in all cases: DAPPL (digital affinity profiling via proximity ligation, sequencing); 10 mM Tris-HCl pH 7.5, 50 mM NaCl, 1 mM DTT, 4% glycerol, room temperature, 30 min; GST-TFs on glutathione beads, 16-mer random dsDNA library, 0.1% formaldehyde crosslink after washing; high values mean tight binding
Test [1] deals with T1, FEV (Homo sapiens, UniProt Q99581 1-238).
T1 sequence: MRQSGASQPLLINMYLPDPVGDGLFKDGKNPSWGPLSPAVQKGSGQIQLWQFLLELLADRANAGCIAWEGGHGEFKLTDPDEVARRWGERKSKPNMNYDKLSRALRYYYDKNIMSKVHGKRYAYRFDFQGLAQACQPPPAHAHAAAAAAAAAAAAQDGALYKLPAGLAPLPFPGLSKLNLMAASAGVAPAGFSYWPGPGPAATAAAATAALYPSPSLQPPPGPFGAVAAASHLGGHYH
The settings on record: protein: recombinant; tags: N-terminal GST; dsDNA, one strand shown. The gist of the method: (§1)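 Binding signal is each hexamer's read frequency for a factor divided by its frequency in the tag-only sample. The factors were GST-fused human transcription factors from yeast, captured on glutathione beads, DNA-barcoded and pooled with that sample. Pools were incubated with 200 nmole of a random double-stranded 16-mer DNA library in Tris/NaCl/DTT/glycerol buffer at room temperature for 30 min, then washed, crosslinked with 0.1% formaldehyde, proximity-ligated with BsaI/T4 ligase (1 h, 37 °C), PCR-amplified and sequenced on an Illumina NextSeq500.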

For test [2], the target named is ETV5 (Homo sapiens, UniProt P41161 1-510). The note with it: protein: recombinant; tags: N-terminal GST; dsDNA, one strand shown. The procedure, abridged:
as §1

For test [3], the target named is HSF1 (Homo sapiens, UniProt Q00613 1-529). The note with it: protein: recombinant; tags: N-terminal GST; chain copies: 3; dsDNA, one strand shown. The procedure, abridged:
as §1

The target in test [4] is T2, SPIC (Homo sapiens, UniProt Q8N5J4 1-248).
T2 sequence: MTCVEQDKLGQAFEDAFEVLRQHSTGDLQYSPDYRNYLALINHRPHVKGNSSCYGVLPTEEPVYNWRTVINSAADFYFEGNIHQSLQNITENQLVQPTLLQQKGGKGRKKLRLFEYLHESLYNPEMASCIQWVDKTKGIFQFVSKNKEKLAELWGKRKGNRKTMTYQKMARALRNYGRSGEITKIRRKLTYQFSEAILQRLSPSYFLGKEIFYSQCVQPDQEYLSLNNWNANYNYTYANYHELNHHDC
The note with it: protein: recombinant; tags: N-terminal GST; dsDNA, one strand shown. The gist of the method:
as §1

Test [5] deals with ELF4 (Homo sapiens, UniProt Q99607 1-663). The settings on record: protein: recombinant; tags: N-terminal GST; dsDNA, one strand shown. The procedure, abridged: as §1
Test [6] has as its target T3, ELK4 (Homo sapiens, UniProt P28324-2 1-405).
T3 sequence: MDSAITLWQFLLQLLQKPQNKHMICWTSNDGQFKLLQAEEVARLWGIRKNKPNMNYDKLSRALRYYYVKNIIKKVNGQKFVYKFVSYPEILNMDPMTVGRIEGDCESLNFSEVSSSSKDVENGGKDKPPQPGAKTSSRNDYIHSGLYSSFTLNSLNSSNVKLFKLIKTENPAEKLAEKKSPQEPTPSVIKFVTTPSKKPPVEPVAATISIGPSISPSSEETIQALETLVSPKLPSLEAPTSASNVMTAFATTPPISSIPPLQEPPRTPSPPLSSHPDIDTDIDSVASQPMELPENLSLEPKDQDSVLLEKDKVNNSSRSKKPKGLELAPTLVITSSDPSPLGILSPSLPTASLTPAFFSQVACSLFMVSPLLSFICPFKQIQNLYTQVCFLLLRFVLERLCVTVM
The note with it: protein: recombinant; tags: N-terminal GST; dsDNA, one strand shown. The gist of the method: as §1

Test [7] deals with T4, ETV2 (Homo sapiens, UniProt O00321 1-342).
T4 sequence: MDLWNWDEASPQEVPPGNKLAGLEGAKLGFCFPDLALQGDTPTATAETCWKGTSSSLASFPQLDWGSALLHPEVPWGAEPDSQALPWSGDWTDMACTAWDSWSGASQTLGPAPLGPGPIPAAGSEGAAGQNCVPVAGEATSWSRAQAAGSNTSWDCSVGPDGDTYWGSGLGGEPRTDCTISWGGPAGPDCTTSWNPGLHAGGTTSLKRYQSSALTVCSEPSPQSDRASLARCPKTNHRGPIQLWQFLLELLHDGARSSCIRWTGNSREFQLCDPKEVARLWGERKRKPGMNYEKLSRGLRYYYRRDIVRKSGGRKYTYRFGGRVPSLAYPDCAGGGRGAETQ
The note with it: protein: recombinant; tags: N-terminal GST; dsDNA, one strand shown. The procedure, abridged:
as §1

In test [8] the target is T5, ELF3 (Homo sapiens, UniProt P78545 1-371).
T5 sequence: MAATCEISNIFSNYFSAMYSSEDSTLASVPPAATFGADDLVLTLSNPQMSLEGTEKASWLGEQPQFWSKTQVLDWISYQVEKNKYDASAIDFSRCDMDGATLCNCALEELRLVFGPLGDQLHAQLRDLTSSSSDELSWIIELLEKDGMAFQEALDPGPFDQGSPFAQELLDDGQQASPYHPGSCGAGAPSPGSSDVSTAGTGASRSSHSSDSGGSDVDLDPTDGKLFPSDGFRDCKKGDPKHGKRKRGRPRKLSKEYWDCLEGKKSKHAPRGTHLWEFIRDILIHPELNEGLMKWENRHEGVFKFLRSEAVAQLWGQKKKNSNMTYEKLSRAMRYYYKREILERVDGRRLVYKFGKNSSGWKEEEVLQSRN
The note with it: protein: recombinant; tags: N-terminal GST; dsDNA, one strand shown. The gist of the method: as §1

Test [9] concerns the target CRX (Homo sapiens, UniProt O43186 1-299). The settings on record: protein: recombinant; tags: N-terminal GST; dsDNA, one strand shown. The gist of the method:
as §1

Test [10] has as its target ETV1 (Homo sapiens, UniProt P50549 1-477). The note with it: protein: recombinant; tags: N-terminal GST; dsDNA, one strand shown. The procedure, abridged:
as §1

Test [11] concerns the target T6, ERF (Homo sapiens, UniProt P50548 1-548).
T6 sequence: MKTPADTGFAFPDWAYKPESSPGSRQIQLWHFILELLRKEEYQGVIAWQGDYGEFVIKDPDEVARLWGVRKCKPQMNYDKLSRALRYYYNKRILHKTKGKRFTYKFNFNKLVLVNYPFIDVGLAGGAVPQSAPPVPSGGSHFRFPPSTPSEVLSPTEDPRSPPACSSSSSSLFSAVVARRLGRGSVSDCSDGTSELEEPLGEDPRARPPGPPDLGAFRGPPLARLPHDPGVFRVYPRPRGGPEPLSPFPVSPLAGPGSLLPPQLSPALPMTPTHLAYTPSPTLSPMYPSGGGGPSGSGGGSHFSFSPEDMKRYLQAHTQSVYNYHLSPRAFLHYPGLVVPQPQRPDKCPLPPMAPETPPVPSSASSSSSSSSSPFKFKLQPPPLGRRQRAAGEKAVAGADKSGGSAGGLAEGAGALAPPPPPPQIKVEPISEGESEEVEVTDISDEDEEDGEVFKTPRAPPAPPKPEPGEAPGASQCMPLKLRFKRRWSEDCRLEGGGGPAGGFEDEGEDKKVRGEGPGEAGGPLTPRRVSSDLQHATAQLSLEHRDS
The note with it: protein: recombinant; tags: N-terminal GST; dsDNA, one strand shown. The procedure, abridged:
as §1

For test [12], the target named is T7, ETV3L (Homo sapiens, UniProt Q6ZN32 1-361).
T7 sequence: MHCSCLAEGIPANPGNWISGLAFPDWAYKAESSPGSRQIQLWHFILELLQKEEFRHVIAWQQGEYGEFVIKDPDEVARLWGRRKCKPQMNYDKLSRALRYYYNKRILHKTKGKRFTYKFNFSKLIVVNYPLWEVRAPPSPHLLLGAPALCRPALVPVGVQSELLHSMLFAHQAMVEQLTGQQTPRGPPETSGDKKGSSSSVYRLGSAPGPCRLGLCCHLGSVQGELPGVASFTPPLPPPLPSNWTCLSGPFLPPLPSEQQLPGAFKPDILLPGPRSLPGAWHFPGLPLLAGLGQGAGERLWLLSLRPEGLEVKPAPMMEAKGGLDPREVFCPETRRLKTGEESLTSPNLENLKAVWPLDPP
The note with it: protein: recombinant; tags: N-terminal GST; dsDNA, one strand shown. The gist of the method:
as §1

Test [13] has as its target T8, ETS2 (Homo sapiens, UniProt P15036 1-469).
T8 sequence: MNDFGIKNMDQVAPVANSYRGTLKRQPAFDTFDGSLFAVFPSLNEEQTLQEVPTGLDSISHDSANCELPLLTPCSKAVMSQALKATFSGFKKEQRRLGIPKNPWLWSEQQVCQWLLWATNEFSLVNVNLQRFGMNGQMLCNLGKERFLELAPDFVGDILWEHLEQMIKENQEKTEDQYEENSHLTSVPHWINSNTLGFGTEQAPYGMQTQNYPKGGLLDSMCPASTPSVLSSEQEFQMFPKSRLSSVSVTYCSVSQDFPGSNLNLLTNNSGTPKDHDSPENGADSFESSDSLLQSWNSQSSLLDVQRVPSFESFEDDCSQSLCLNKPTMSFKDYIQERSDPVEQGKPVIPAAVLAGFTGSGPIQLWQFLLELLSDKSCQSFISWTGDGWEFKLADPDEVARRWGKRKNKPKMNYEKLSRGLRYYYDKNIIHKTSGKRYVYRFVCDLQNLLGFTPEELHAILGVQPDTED
The note with it: protein: recombinant; tags: N-terminal GST; dsDNA, one strand shown. The procedure, abridged: as §1

Test [14] deals with T9, SPDEF (Homo sapiens, UniProt O95238 1-335).
T9 sequence: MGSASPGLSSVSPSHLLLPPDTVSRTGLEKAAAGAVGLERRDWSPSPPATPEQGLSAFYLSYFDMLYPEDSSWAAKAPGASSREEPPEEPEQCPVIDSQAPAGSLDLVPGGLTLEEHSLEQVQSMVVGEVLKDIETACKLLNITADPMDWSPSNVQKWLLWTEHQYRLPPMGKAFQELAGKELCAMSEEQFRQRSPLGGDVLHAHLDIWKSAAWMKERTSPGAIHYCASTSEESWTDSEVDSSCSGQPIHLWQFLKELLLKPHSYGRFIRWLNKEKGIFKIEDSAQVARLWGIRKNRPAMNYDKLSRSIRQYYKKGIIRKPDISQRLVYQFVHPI
The settings on record: protein: recombinant; tags: N-terminal GST; dsDNA, one strand shown. The procedure, abridged: as §1

Test [15] has as its target T10, ETV7 (Homo sapiens, UniProt Q9Y603 1-341).
T10 sequence: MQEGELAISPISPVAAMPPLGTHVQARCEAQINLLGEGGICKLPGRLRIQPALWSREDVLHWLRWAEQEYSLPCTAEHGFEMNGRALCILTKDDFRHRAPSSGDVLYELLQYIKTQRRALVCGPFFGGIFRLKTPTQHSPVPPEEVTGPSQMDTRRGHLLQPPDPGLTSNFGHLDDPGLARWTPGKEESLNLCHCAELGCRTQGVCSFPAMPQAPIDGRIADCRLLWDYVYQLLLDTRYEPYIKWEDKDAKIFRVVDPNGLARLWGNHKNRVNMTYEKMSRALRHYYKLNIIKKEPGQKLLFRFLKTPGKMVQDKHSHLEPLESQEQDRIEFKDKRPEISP
The settings on record: protein: recombinant; tags: N-terminal GST; dsDNA, one strand shown. The procedure, abridged: as §1

In test [16] the target is T11, ELF5 (Homo sapiens, UniProt Q9UKW6-2 1-255).
T11 sequence: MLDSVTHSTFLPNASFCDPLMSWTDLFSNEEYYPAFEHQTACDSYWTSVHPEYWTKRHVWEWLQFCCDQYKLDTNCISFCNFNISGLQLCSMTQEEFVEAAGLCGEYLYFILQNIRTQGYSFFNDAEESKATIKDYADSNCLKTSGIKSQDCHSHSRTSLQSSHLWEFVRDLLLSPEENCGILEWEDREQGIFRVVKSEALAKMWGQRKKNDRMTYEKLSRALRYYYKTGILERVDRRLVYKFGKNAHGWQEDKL
The note with it: protein: recombinant; tags: N-terminal GST; dsDNA, one strand shown. The procedure, abridged: as §1

For test [17], the target named is T12, ETV3 (Homo sapiens, UniProt P41162-2 1-143).
T12 sequence: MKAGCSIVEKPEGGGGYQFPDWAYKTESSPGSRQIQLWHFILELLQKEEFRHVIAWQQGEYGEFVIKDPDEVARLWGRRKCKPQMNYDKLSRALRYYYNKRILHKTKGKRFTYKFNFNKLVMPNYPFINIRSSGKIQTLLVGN
The settings on record: protein: recombinant; tags: N-terminal GST; dsDNA, one strand shown. The procedure, abridged: as §1

Test [18] addresses ETV6 (Homo sapiens, UniProt P41212 1-452). The note with it: protein: recombinant; tags: N-terminal GST; dsDNA, one strand shown. The procedure, abridged: as §1

ETV6, sequence (P41212 whole entry): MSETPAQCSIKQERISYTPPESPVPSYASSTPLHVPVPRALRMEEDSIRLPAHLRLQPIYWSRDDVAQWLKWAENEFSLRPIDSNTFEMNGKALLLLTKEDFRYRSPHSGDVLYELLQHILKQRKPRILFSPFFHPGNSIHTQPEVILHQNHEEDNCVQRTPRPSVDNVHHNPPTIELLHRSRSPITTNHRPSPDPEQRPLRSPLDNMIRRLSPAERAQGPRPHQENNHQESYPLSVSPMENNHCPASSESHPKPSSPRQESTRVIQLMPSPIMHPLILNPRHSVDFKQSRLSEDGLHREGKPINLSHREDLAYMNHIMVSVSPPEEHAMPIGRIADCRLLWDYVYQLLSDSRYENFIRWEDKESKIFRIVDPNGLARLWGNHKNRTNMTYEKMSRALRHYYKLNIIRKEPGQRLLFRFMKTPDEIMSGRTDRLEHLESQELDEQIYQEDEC
HSF1, sequence (Q00613 whole entry): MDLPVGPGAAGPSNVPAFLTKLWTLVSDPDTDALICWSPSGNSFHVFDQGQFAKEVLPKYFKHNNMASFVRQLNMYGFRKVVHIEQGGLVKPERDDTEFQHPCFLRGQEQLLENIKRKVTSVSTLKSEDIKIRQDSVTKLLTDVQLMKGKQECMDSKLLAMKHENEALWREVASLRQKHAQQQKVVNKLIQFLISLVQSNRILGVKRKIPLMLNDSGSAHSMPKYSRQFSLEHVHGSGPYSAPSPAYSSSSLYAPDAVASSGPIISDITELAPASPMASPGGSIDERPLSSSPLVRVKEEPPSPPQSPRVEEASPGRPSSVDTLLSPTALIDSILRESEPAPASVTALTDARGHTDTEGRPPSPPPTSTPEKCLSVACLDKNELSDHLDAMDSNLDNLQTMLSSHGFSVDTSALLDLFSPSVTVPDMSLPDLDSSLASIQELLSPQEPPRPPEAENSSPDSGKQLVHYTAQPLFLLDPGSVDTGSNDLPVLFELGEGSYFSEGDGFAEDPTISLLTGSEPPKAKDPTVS
CRX, sequence (O43186 whole entry): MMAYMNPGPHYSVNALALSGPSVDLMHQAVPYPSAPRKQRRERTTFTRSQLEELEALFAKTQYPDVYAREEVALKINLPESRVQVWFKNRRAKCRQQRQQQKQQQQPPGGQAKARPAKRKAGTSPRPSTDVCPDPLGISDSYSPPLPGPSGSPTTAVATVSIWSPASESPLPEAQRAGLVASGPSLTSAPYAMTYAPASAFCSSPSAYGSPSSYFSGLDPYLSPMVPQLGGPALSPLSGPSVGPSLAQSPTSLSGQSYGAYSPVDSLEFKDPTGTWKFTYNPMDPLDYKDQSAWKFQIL
ELF4, sequence (Q99607 whole entry): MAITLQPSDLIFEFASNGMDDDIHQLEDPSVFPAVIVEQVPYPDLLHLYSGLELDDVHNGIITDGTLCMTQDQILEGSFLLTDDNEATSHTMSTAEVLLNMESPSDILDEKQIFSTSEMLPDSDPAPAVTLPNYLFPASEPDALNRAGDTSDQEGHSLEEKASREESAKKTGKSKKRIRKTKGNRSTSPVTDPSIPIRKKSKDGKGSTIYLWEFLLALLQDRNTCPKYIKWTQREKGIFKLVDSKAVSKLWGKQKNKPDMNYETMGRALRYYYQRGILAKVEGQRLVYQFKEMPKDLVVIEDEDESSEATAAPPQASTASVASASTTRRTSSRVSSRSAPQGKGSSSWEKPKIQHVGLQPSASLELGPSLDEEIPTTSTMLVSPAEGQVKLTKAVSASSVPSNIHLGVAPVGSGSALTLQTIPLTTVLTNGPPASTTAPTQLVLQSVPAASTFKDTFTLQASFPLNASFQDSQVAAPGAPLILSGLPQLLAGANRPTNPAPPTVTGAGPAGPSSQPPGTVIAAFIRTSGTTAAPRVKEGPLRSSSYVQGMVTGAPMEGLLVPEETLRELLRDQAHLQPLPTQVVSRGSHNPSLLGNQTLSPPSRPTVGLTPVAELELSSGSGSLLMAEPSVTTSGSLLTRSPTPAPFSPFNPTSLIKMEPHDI
ETV5, sequence (P41161 whole entry): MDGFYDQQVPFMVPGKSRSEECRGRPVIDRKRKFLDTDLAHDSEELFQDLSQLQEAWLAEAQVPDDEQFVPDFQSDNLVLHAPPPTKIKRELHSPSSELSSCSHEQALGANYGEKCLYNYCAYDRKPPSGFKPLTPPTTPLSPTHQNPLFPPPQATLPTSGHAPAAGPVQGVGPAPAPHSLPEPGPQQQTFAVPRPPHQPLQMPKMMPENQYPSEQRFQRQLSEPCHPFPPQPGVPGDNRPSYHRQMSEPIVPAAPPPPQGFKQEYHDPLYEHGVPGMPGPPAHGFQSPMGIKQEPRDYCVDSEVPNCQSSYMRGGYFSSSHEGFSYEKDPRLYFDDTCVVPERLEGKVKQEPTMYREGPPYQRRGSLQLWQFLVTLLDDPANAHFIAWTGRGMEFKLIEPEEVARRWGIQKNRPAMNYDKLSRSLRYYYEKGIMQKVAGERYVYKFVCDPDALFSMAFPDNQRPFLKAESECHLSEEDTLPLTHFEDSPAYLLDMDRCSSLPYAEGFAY
ETV1, sequence (P50549 whole entry): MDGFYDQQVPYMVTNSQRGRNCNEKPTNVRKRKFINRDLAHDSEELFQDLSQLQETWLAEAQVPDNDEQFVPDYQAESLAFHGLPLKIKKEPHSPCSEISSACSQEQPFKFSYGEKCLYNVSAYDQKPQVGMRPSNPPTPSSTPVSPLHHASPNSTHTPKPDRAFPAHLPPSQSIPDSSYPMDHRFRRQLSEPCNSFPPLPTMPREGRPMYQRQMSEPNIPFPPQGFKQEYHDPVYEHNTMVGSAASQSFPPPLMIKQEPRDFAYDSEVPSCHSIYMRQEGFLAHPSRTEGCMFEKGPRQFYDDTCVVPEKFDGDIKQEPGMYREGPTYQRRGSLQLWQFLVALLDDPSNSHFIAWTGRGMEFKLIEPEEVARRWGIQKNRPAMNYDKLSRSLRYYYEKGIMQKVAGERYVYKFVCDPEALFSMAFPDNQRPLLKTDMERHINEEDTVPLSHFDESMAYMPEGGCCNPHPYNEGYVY

In the case of ACTAAC, the binding signal in [1] is 1.25 fold enrichment (6-mer frequency, TF over GST control); in [2], 1.26 fold enrichment (6-mer frequency, TF over GST control); in [3], 1.08 fold enrichment (6-mer frequency, TF over GST control); in test [4], 1.27 fold enrichment (6-mer frequency, TF over GST control); in [5], 1.33 fold enrichment (6-mer frequency, TF over GST control); in test [6], 1.19 fold enrichment (6-mer frequency, TF over GST control). Further, the binding signal was 1.19 fold enrichment (6-mer frequency, TF over GST control) in test [7]; 1.25 fold enrichment (6-mer frequency, TF over GST control) in test [8]; 1.18 fold enrichment (6-mer frequency, TF over GST control) in test [9]; 1.25 fold enrichment (6-mer frequency, TF over GST control) in test [10]; 1.34 fold enrichment (6-mer frequency, TF over GST control) in [11]; 1.29 fold enrichment (6-mer frequency, TF over GST control) in [12]. Besides, the binding signal in test [13] is 1.29 fold enrichment (6-mer frequency, TF over GST control); in [14], 1.2 fold enrichment (6-mer frequency, TF over GST control); in [15], 1.21 fold enrichment (6-mer frequency, TF over GST control); in test [16], 1.29 fold enrichment (6-mer frequency, TF over GST control); in [17], 1.24 fold enrichment (6-mer frequency, TF over GST control); in [18] it was 1.22 fold enrichment (6-mer frequency, TF over GST control).
